The test system of experiment [1] is Human papillomavirus type 1a protein E7 (residues 44-93). Briefly: HPV1a E7 fragment binders on microarrays, primary screen, biochemical, small-molecule microarray, residues 44-93, 635 nm fluorescence (AID 1108).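 Further: E7 fragment applied at 1 µg/mL in TBST for 1 h at 4 C; score combines spot fluorescence with its signal to noise ratio.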 To be noted: small-molecule microarray binding, fluorescence 635 nm; higher = more signal.
Experiment [2] can be described thus: modulators of HCV replicon luciferase signal, primary screen, HCV replication inhibitor project, Huh7 cells, luciferase reporter (AID 1109).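 Further: huh7 hepatoma cells harbouring a luciferase neomycin HCV replicon reporter; luciferase luminescence as measure of HCV replicon replication; test concentration not given here.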 To be noted: 48 h, higher = more signal. In general terms: A replicon is a self-replicating genome or part of one, used to study replication in cells.
The target in experiment [3] is Left-right determination factor 2 (Homo sapiens) (UniProt O00292). Put plainly: LEFTY2 binders on small-molecule microarrays, primary screen, biochemical, small-molecule microarray, 635 nm fluorescence scan (AID 1110). To be noted: LEFTY2 binding, higher = more signal.
Chain of Left-right determination factor 2 (Homo sapiens) (O00292 whole entry, looked up): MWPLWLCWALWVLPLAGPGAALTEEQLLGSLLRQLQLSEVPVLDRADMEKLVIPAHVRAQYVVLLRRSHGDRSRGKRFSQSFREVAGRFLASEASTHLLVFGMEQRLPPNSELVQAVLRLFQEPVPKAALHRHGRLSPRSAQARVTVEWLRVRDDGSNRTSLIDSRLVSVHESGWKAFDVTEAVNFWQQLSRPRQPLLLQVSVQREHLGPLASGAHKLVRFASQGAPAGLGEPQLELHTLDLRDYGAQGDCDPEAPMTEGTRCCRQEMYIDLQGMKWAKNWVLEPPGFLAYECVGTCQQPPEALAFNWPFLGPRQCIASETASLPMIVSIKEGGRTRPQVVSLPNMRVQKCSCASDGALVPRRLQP
Experiment [4] has as its target Calmodulin-1 (Homo sapiens) (UniProt P0DP23). Put plainly: CALM1 binders on microarrays, EGTA buffer, profiling panel, biochemical, small-molecule microarray, Cy5-labelled CALM1 (AID 1111).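 Further: labelled calmodulin applied in Tris saline Tween buffer holding calcium plus EGTA and DTT.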 To be noted: Cy5-CALM1 binding fluorescence, higher = more signal.
The target is the same in experiment [5]. Put plainly: calcium-bound CALM1 binders on microarrays, profiling panel, artefact control for SMM control-protein annotation, biochemical, small-molecule microarray, Cy5-labelled CALM1, plus calcium (AID 1112).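 Further: score merges spot fluorescence with signal to noise from triplicate slides.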 Particulars: Cy5-CALM1 binding fluorescence, higher = more signal.
Experiment [6] is described as follows: small-molecule microarray binders of probe aWnt5a, primary screen, biochemical, biotinylated probe, 635/667 nm fluorescence (AID 1113).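 Further: score merges 667 nm fluorescence intensity with signal-to-noise per printed feature.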 To be noted: higher = more signal.
The nature of experiment [7]: small-molecule microarray binders of probe aShh, primary screen, biochemical, biotinylated probe, 635/667 nm fluorescence (AID 1114).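 Further: probe is biotin-labelled aShh protein from a stem cell growth factor screen; measures binding of labelled protein to compounds printed on the slide; score merges feature fluorescence at 667 nm with signal-to-noise.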 Particulars: higher = more signal.
The nature of experiment [8]: small-molecule microarray binders of probe aNog, primary screen, biochemical, biotinylated probe, 635/667 nm fluorescence (AID 1115).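 Further: probe is biotinylated aNog protein used at 0.15 µg/mL for 1 h at 4 C; z-score combines 667 nm fluorescence of each spot with its signal to noise.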 To be noted: higher = more signal.
The target of experiment [9] is Torsin-1A-interacting protein 1 (Homo sapiens) (UniProt Q5JTV8). Put plainly: LAP1 binders from COS7 cell lysate, primary screen, small-molecule microarray, 635/667 nm fluorescence (AID 1116). Particulars: COS7-hLAP1 lysate binding, 635 nm fluorescence, higher = more signal.
Chain of Torsin-1A-interacting protein 1 (Homo sapiens) (Q5JTV8 whole entry, looked up): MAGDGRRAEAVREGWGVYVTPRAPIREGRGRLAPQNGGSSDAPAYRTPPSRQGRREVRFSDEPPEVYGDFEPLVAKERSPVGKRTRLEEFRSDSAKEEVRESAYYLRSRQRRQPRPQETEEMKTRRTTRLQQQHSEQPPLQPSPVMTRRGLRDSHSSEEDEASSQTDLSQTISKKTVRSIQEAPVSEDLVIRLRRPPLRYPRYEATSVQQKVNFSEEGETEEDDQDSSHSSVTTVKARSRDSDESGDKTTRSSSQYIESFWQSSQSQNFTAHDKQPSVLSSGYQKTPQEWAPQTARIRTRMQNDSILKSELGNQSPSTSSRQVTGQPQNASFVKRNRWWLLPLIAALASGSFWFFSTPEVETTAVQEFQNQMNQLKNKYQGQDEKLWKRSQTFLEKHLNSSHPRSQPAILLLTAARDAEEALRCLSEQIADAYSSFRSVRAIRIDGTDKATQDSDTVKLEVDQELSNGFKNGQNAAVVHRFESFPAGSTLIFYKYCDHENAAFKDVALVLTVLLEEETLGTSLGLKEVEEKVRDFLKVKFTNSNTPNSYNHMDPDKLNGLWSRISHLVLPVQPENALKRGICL
In experiment [10] the target is Alpha-bungarotoxin (Bungarus multicinctus) (UniProt P60615). Briefly: alpha-bungarotoxin binders on microarray, profiling panel, artefact control for SMM control protein annotation, biochemical, small-molecule microarray, Alexa647 label, 635/667 nm fluorescence (AID 1117). Particulars: alpha-BTX-A647 binding fluorescence, higher = more signal.
Chain of Alpha-bungarotoxin (Bungarus multicinctus) (P60615 whole entry, looked up): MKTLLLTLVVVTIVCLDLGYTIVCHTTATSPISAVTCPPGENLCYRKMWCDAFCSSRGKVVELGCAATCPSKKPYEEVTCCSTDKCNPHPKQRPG

As for `CC(C)NC(=O)[C@@]1(c2ccc([N+](=O)[O-])cc2)CC(=O)N(CC23CC4CC(CC(C4)C2)C3)[C@@H]1c1ccc(CO)cc1`, the composite z-score in [1] is 0.939; in [3], 1.03; in [4], 1.03; in experiment [5], -0.0022; in experiment [6] it was 0.289; in experiment [7], 0.321. For the same molecule, the composite z-score in [8] turned out to be 1.85; in [9], 1.52; in experiment [10], 1.37. In experiment [2], the z-score was -2.7.

For `CC(C)N1C(=O)C[C@@](C(=O)NCCN2CCOCC2)(c2ccc([N+](=O)[O-])cc2)[C@H]1c1ccc(CO)cc1`, the composite z-score is -0.0369 in experiment [1]; -1.07 in [3]; -0.701 in [4]; -0.272 in [5]; -0.298 in [6]; -0.221 in [7]. Besides, the composite z-score was -0.478 in experiment [8], 2.15 in experiment [9] and -0.418 in experiment [10]. Also, the z-score in experiment [2] is 0.323.

Take `C=CCNC(=O)[C@H]1[C@@H]2C(=O)O[C@@H](c3ccccc3)[C@@H](c3ccccc3)N2[C@@H](c2ccc(OCCO)cc2)[C@]12C(=O)Nc1ccccc12`: the composite z-score in experiment [1] is 1.39; in [3] it was -0.514; in experiment [4] it was 1.85; in experiment [5], 0.345; in experiment [6], -0.0405; in [7], -0.0505. The figures for the composite z-score in [8], in experiment [9] and in experiment [10] were 0.666, 1.87 and 1.4, respectively. The z-score in experiment [2] is -1.4.

As for `O=C1[C@H]2C=C(I)[C@H](C[C@@H]2c2ccccc2)[C@@]12CO2`, the composite z-score in experiment [1] is -0.0983; in [3], 0.208; in experiment [4] it was -0.68; in experiment [5], -0.661; in [6], -0.0977; in experiment [7], -0.117. Besides, the composite z-score in experiment [8] was -0.172; in experiment [9], 0.126; in [10] it was 0.0292. The molecule also came in with a z-score in [2] of -3.6.

Regarding `CCCC[C@H]1OB(O)C[C@H]2C1=C(COc1ccccc1)C[C@H]1C(=O)C=CC(=O)[C@H]12`, the composite z-score in experiment [1] was 0.0194; in experiment [3], 0.406; in [4], -0.415; in [5] it was -0.68; in experiment [6] it was -0.152; in experiment [7], -0.283. Besides, the composite z-score in experiment [8] was -0.295; in experiment [9], 0.0135; in experiment [10], -0.388. The z-score in experiment [2] is -1.36.

Consider `COCCOC(=O)N1C(=O)[C@@]2(c3cc(C#Cc4ccc(OC)cc4)ccc31)[C@H](c1ccc(OCCO)cc1)N1[C@H](c3ccccc3)[C@H](c3ccccc3)OC(=O)[C@H]1[C@@H]2C(=O)NC[C@H](O)c1ccccc1`, for which the composite z-score is 1.12 in experiment [1]; 1.25 in [3]; 1.15 in experiment [4]; 0.842 in experiment [5]; 0.0078 in experiment [6]; -0.273 in experiment [7]. Further, the values for the composite z-score in experiment [8], in [9] and in experiment [10] were 0.338, 0.851 and 1.4, respectively. This molecule displayed a z-score in [2] of -1.69.

`O=C1C[C@@](C(=O)NC2CC2)(c2ccc([N+](=O)[O-])cc2)[C@@H](c2ccc(CO)cc2)N1C1CCCCC1`: the composite z-score is 1.44 in experiment [1]; 0.257 in [3]; 0.522 in [4]; 0.435 in experiment [5]; -0.1 in experiment [6]; 0.149 in experiment [7]. The composite z-score in experiment [8] was -0.292; in experiment [9] it was 1.43; in experiment [10], 0.538. The same molecule displayed a z-score in experiment [2] of -2.02.

Regarding `Cc1ccc(S[C@]2(C(=O)NC3CC3)CC(=O)N(C(C)C)[C@@H]2c2ccc(CO)cc2I)cc1`, the composite z-score was 1.17 in experiment [1]; -0.792 in [3]; -0.462 in experiment [4]; -0.0946 in experiment [5]; 0.191 in experiment [6]; -0.372 in experiment [7]. The figures for the composite z-score in [8], in experiment [9] and in experiment [10] were -0.519, 1.74 and -0.0074, respectively. The molecule also came in with a z-score in [2] of -2.21.

For `CC(C)C(=C=CC[C@H](O)c1ccccc1OCCO)C[C@H](O)COCc1ccccc1`, the composite z-score in [1] is 0.257; in experiment [3] it was -0.274; in [4] it was 0.444; in experiment [5], -0.457; in [6], -0.128; in experiment [7], -0.0681. Further, the composite z-score in experiment [8] is -0.391; in experiment [9], -0.251; in experiment [10], 0.257. In addition, the z-score in experiment [2] is -1.88.

Consider `COc1ccc([Si](C)(C)[C@@H]2[C@@H](CC(=O)N3CCC[C@H]3CO)O[C@]3(C(=O)N(Cc4cccc(N5CCCCC5=O)c4)c4ccccc43)[C@H]2C)cc1`, for which the composite z-score in experiment [1] is 0.845; in experiment [3] it was 0.415; in experiment [4] it was 0.336; in experiment [5], 0.0654; in experiment [6], -0.148; in [7] it was 0.0723. Also, the composite z-score worked out at 0.21 in [8], 0.191 in [9] and 1.22 in experiment [10]. The z-score in [2] is -2.57.

Take `C=CCOC(=O)[C@@H]1[C@H]2C(=O)O[C@H](c3ccccc3)[C@H](c3ccccc3)N2[C@H](c2ccc(OCCOC(=O)[C@H]3C[C@H]4C(=O)N5CCC[C@H]5C(=O)N4[C@H]3c3cccc(OCCO)c3)cc2)[C@@]12C(=O)Nc1ccc(I)cc12`: the composite z-score in experiment [1] was 0.195; in experiment [3] it was 1.19; in experiment [4], -0.0165; in experiment [5] it was 0.0231; in experiment [6], -0.0566; in experiment [7] it was 0.138. Also, the composite z-score in [8] came to 0.373; in experiment [9] it was 1.09; in experiment [10] it was 0.659. Moreover, the z-score in experiment [2] was -0.898.

Consider `CC(C)(C)N1CC=CC23O[C@@H]4/C=C\CCCOC(=O)C4[C@H]2C(=O)N(CCCCCO)[C@@H]3C1=O` (stereo not given in full), for which the composite z-score in experiment [1] is -0.267; in [3], -1.48; in experiment [4], -0.677; in experiment [5] it was -0.893; in experiment [6], -0.213; in [7], 0.074. The composite z-score in [8] was -0.122; in experiment [9] it was -0.286; in [10], -0.954. In experiment [2], this molecule gave a z-score of -0.887.

As for `COC(=O)[C@H](Cc1ccc(O)cc1)N[C@@H](/C=C/C1CC1)[C@H](O)Cc1ccccc1`, the composite z-score is -0.367 in experiment [1]; -0.0158 in experiment [3]; -0.851 in experiment [4]; -0.929 in [5]; -0.15 in [6]; -0.214 in experiment [7]. Further, the composite z-score in [8] is -0.321; in [9], 0.108; in [10], -0.22. Also, the z-score in experiment [2] was -1.06.

On to `COC(=O)[C@@]1(Cc2ccc(OC)cc2)[C@H]2c3cc(C(=O)N4CCCC4)n(Cc4c(CO)[nH]cc(C)c4=O)c3C[C@H]2CN1C(=O)c1ccccc1`, for which the composite z-score in experiment [1] was -0.78; in experiment [3], -0.181; in [4], 2.05; in experiment [5] it was 0.593; in experiment [6] it was 0.0328; in [7] it was -0.156. For the same molecule, the composite z-score came to 0.947 in experiment [8], 2.32 in experiment [9] and 0.12 in [10]. The same molecule gave a z-score in [2] of -1.4.

In the case of `C=C(CCCC)/C(=C/C[C@H](OC(=O)c1ccncc1)c1ccccc1OCCO)c1cc(C(=O)OC)ccc1OC`, the composite z-score in experiment [1] is 1.22; in experiment [3], -0.015; in [4], -0.0646; in experiment [5] it was -0.636; in experiment [6], -0.0331; in [7], 0.0684. The composite z-score is -0.305 in experiment [8], 0.869 in [9] and -0.056 in experiment [10]. The z-score in [2] is -2.89.

Turning to `O=C(O)[C@H](Cc1ccccc1)n1cc(C2(O)CCCCC2)nn1`, the composite z-score was 0.792 in [1]; 0.678 in [3]; -0.259 in experiment [4]; -0.691 in experiment [5]; -0.263 in experiment [6]; 0.527 in [7]. For the same molecule, the composite z-score in experiment [8] is -0.0899; in experiment [9] it was 0.281; in [10] it was 0.0396. In experiment [2], this molecule came in with a z-score of -0.96.

For the molecule `Cc1ccc(S[C@]2(C(=O)NCC(F)(F)F)CC(=O)N(Cc3ccccc3C(F)(F)F)[C@@H]2c2ccc(CO)cc2)cc1`, the composite z-score was -0.654 in experiment [1]; -1.32 in [3]; -0.39 in experiment [4]; 0.0313 in experiment [5]; -0.199 in [6]; -0.253 in experiment [7]. Moreover, the values for the composite z-score in [8], in [9] and in experiment [10] were 0.526, 0.0216 and -0.693, respectively. The molecule also returned a z-score in [2] of 0.169.
